In PubChem BioAssay one finds composite z-score and z-score data, which are given here for five compounds.

SMILES strings stand for the structures. The source made the active and inactive calls.

Test [1] can be described thus: small molecules captured by biotinylated probe aFSTL3 – biochemical, small-molecule microarray, fluorescence 635/667, stem cell growth factor project, primary screen (AID 1064).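 Also: measures binding of the biotinylated anti-FSTL3 antibody to printed compounds.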 To be noted: higher = more signal.
A short description of test [2]: binders from COS7 lysate, DM2A8 probe, primary screen, torsin A project, cell lysate, small-molecule microarray, fluorescence 635/667 (AID 1065). To be noted: higher = more signal, COS7 lysate expressing mutant human TOR1A.
The nature of test [3]: small molecules captured by biotinylated probe aFGF2 – biochemical, small-molecule microarray, fluorescence 635/667, stem cell growth factor project, primary screen (AID 1067).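 Also: measures binding of biotinylated aFGF2 protein to printed compounds on slides; z-score merges feature fluorescence and signal-to-noise across triplicate slides.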 To be noted: higher = more signal.
Test [4] in a line: small molecules captured by biotinylated probe aFGF10 – biochemical, small-molecule microarray, fluorescence 635/667, stem cell growth factor project, primary screen (AID 1071).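 Also: score merges 667 nm spot intensity and signal to noise from triplicate slides.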 To be noted: higher = more signal.
The target in test [5] is Neurogenic locus notch homolog protein 2 (Homo sapiens) (UniProt Q04721). The test can be described thus: small molecules binding Notch2 protein – biochemical, small-molecule microarray, 635 nm fluorescence, stem cell growth factors, primary screen (AID 1073). To be noted: higher = more signal.
Test [6] deals with Pro-neuregulin-1, membrane-bound isoform (Homo sapiens) (UniProt Q02297). The test is described as follows: small molecules binding neuregulin-1 protein – biochemical, small-molecule microarray, fluorescence 635/667, psychiatric disease protein project, primary screen (AID 1075).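 Also: score combines 667 nm spot fluorescence with signal to noise.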 To be noted: NRG1 binding, 635 nm fluorescence, higher = more signal.
Chain of Pro-neuregulin-1, membrane-bound isoform (Homo sapiens) (Q02297 whole entry, looked up, the tested form may be a part, canonical isoform): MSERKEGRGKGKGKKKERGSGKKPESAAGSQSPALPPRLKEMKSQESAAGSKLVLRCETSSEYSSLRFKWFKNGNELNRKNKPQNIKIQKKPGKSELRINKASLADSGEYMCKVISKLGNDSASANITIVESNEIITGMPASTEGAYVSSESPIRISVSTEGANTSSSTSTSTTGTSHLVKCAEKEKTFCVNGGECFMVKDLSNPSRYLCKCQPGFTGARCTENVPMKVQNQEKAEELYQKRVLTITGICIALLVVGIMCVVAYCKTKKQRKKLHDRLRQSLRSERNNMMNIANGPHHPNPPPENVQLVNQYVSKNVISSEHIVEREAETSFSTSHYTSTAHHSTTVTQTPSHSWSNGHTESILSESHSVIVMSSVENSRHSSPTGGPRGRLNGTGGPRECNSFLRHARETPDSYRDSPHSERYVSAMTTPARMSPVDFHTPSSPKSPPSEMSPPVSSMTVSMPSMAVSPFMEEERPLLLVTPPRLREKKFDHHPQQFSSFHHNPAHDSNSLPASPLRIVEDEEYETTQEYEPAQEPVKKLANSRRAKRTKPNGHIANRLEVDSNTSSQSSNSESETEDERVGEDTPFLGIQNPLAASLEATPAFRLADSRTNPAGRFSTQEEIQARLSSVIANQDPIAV
Test [7] has as its system Neuregulin-1 EGF-like domain. The test can be described thus: small molecules binding NRG1 EGF domain – biochemical, small-molecule microarray, 635 nm fluorescence, primary screen (AID 1081).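 Also: binding of the protein to compounds printed on small-molecule microarray slides.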 To be noted: higher = more signal.
A short description of test [8]: FRG1 expression reporter modulators in myotubes – cell-based, C2C12 myotubes, firefly/Renilla luciferase, luminescence, FRG1 inhibition for FSHD, primary screen (AID 1084). To be noted: FRG1 promoter luciferase, higher = more signal, called active from +8 up or from −8 down.
The nature of test [9]: small molecules captured by biotinylated probe aFST – biochemical, small-molecule microarray, fluorescence 635/667, stem cell growth factor project, primary screen (AID 1086).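 Also: score merges 667 nm fluorescence with signal-to-noise of each printed compound spot.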 To be noted: higher = more signal.
Test [10] is described as follows: binders of probe aHhip on microarray, primary screen, stem cell growth factor project, biochemical, small-molecule microarray, fluorescence 635/667 (AID 1087).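 Also: score merges spot fluorescence at 667nm with spot signal to noise ratio.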 To be noted: higher = more signal.
The test system of test [11] is PRMT1 (protein arginine N-methyltransferase 1). The test is described as follows: small molecules binding arginine methyltransferase PRMT1 – biochemical, small-molecule microarray, 635 nm fluorescence, primary screen (AID 1088).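 Also: binding of Prmt1 protein to compounds spotted on small-molecule microarray slides.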 To be noted: higher = more signal.
A short description of test [12]: growth effects on S. cerevisiae YJM789 – YJM789 clinical isolate, OD600, 24 h, basal, primary screen (AID 1089).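 Also: growth of clinical yeast isolate S. cerevisiae YJM 789 seeded 1000 cells per well; test concentration not given here.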 To be noted: higher = more signal, called active from +8 up or from −8 down.
Test [13] is described as follows: S. pombe growth modifiers, basal conditions – strain 972, OD600, 24 h, no modulator, primary screen (AID 1090).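 Also: basal condition with compound alone and no growth modifier present; test concentration not given here.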 To be noted: S. pombe 972 growth, higher = more signal, called active from +8 up or from −8 down.
Test [14] in a line: budding yeast growth modifiers under rapamycin – strain BY4716, OD600, 96 h, primary screen (AID 1091). Also: test concentration not given here. To be noted: S. cerevisiae BY4716 + rapamycin, higher = more signal, called active from +8 up or from −8 down.
Test [15] concerns the target Torsin-1A-interacting protein 2 (Homo sapiens) (UniProt Q8NFQ8). The test is described as follows: small molecules binding lysate-expressed LULL1 – cell lysate, human LULL1 lysate, 635/667 nm fluorescence, primary screen (AID 1092).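 Also: probe is lysate of COS7 cells overexpressing human LULL1; score merges per-feature 667 nm fluorescence with signal-to-noise.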 To be noted: small-molecule microarray, hLULL1 lysate binding, 635 nm fluorescence; higher = more signal.
Test [16] is described as follows: optical density change of DRC41 E. coli – strain DRC41, OD650, 24 h, E. coli filamentation project, primary screen (AID 1093).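 Also: MC1000 strain lacking acrAB efflux and sulA so SOS filamentation is blocked; test concentration not given here.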 To be noted: E. coli DRC41 growth, higher = more signal, called active from +8 up or from −8 down.
Test [17] in a line: probe aLefty2 binding to arrayed compounds – biochemical, biotinylated probe, 635/667 nm fluorescence, primary screen (AID 1094).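 Also: score merges spot fluorescence near 667 nm with spot signal-to-noise ratio.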 To be noted: small-molecule microarray, higher = more signal.
Test [18] concerns Noggin (protein binding on small-molecule microarray). The test is described as follows: small molecules binding Noggin protein – biochemical, 635/667 nm fluorescence, primary screen (AID 1095).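 Also: score merges 667 nm feature fluorescence with signal to noise over triplicate slides.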 To be noted: 635 nm fluorescence, higher = more signal.
Test [19] deals with Neurogenic locus notch homolog protein 3 (Homo sapiens) (UniProt Q9UM47). The test can be described thus: small molecules binding NOTCH3 protein – biochemical, 635/667 nm fluorescence, primary screen (AID 1096). To be noted: small-molecule microarray, 635 nm fluorescence, higher = more signal.
Chain of Neurogenic locus notch homolog protein 3 (Homo sapiens) (Q9UM47 whole entry, looked up): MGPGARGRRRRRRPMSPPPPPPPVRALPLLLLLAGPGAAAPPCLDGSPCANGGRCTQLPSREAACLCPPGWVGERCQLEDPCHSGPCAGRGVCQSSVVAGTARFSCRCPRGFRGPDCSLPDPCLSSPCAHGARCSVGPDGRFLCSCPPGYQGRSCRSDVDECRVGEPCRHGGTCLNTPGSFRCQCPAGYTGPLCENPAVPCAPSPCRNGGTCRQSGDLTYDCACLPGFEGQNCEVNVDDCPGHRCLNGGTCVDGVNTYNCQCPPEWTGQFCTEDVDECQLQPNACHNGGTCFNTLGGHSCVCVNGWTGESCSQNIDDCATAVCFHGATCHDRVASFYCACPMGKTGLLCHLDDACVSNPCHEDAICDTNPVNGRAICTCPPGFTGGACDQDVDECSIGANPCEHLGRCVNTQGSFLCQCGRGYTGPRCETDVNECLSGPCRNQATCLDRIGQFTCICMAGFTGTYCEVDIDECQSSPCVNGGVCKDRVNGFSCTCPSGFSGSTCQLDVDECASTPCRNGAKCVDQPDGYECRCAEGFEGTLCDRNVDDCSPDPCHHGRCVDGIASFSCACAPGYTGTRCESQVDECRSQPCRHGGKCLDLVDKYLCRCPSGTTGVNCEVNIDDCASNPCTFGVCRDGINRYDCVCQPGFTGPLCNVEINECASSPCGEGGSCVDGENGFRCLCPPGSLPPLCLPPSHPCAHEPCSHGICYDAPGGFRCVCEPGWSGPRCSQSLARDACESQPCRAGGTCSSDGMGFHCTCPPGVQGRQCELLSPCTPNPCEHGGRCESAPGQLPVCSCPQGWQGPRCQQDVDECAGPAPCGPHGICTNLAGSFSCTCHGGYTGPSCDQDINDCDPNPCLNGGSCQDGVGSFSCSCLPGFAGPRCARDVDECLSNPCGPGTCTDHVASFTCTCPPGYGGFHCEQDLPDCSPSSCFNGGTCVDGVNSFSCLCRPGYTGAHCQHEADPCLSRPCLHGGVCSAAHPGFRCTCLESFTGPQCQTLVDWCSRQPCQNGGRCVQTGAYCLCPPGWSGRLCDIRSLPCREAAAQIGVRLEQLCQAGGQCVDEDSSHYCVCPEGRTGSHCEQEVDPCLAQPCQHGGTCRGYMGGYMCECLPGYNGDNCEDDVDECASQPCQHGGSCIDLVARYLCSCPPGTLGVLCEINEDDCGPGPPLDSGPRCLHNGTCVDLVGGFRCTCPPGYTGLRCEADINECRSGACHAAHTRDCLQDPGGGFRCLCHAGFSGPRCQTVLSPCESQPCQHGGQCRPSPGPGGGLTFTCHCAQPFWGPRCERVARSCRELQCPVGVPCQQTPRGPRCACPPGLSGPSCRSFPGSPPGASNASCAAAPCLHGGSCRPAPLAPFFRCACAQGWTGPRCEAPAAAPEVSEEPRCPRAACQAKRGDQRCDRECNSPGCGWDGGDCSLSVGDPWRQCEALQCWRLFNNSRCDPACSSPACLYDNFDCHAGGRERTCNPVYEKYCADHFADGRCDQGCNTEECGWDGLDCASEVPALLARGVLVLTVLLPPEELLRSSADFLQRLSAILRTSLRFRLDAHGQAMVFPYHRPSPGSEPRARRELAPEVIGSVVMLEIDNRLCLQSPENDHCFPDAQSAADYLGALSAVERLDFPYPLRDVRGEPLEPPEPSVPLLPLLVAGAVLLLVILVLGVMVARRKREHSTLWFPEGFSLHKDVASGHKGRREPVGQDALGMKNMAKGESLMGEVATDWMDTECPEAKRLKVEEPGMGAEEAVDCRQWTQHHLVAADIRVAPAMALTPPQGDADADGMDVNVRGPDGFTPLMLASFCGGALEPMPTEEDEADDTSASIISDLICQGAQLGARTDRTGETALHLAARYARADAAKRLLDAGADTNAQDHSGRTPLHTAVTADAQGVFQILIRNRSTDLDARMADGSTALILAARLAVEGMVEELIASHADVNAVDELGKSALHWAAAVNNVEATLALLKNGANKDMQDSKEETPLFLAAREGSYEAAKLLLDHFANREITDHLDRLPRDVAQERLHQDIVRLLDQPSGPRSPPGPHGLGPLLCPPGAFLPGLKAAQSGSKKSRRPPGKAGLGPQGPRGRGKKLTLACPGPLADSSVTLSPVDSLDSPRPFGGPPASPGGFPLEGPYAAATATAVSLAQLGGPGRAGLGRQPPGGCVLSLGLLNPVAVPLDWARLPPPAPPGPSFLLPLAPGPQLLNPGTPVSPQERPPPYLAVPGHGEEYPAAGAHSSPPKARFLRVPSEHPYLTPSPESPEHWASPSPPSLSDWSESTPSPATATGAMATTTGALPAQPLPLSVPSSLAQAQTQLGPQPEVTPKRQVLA
Test [20] is described as follows: probe aEGFR binding to arrayed compounds – biochemical, biotinylated probe, 635/667 nm fluorescence, primary screen (AID 1097).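 Also: probe is a biotinylated anti-EGFR antibody binding compounds printed on slides; score combines fluorescence near 667 nm and signal to noise of each spot.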 To be noted: small-molecule microarray, higher = more signal.

Chain of Torsin-1A-interacting protein 2 (Homo sapiens) (Q8NFQ8 whole entry, looked up): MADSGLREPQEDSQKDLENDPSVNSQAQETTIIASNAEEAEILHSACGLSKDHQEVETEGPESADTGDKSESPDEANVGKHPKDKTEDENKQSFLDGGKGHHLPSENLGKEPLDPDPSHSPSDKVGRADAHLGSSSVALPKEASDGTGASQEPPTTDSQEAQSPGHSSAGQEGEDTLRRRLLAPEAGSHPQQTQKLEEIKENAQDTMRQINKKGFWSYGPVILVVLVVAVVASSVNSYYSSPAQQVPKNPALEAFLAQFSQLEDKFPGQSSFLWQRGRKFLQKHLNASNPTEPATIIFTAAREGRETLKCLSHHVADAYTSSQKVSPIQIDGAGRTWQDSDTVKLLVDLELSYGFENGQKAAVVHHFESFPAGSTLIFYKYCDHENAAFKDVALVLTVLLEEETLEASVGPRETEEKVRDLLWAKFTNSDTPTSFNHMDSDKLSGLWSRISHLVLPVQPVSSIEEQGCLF

For the compound `COc1ccc(C#Cc2ccc3c(c2)[C@]2(C(=O)N3)[C@H](C(=O)N3CCN(c4ncccn4)CC3)[C@H]3C(=O)O[C@H](c4ccccc4)[C@H](c4ccccc4)N3[C@@H]2c2ccc(O)cc2)cc1`, the composite z-score in test [1] is -0.092; in test [2], 0.308; in [3], -0.232; in test [4] it was 0.207; in test [5] it was 0.871; in test [6], 1.19. The composite z-score in [7] was 1.17; in test [9] it was 0.234; in test [10], -0.353; in [11], 1.56; in test [15], 2.33; in test [17], 0.0897. Also, the composite z-score was 0.496 in [18], 0.853 in test [19] and -0.0573 in test [20]. Further, the z-score was 0.437 (inactive) in test [8]; 0.77 (inactive) in [12]; 0.86 (inactive) in [13]; 1.17 (inactive) in test [14]; -0.459 (inactive) in test [16].

Regarding `COc1cc(CO)cc(I)c1O[C@H]1C=C(C(=O)NCCO)C[C@@H](N(CCc2cccc(F)c2)C(=O)CCC2CCCC2)[C@@H]1O`, the composite z-score is 0.0822 in test [1]; 0.825 in test [2]; 0.195 in test [3]; 0.146 in test [4]; 0.0011 in test [5]; 1.27 in test [6]. In addition, the composite z-score is 1.29 in test [7]; 0.336 in [9]; 0.219 in test [10]; 1.55 in [11]; 1.7 in test [15]; -0.0632 in [17]. Further, the results for the composite z-score in test [18], in test [19] and in [20] were 1.91, 0.922 and -0.0302, respectively. Also, the z-score was -4.64 (inactive) in test [8]; 0.645 (inactive) in [12]; -6.99 (inactive) in test [13]; -1.02 (inactive) in [14]; 0.0555 (inactive) in test [16].

Take `O=C1OCC=C[C@H]2OC34C=CCN(Cc5ccccc5)C(=O)[C@H]3N(CCCO)C(=O)[C@@H]4[C@@H]12` (stereo not given in full): the composite z-score in test [1] was 0.646; in test [2], -0.815; in test [3], 0.0661; in test [4], -0.17; in [5], -0.286; in test [6], 2.42. Also, the composite z-score in test [7] is 1.42; in test [9], 0.245; in test [10] it was 0.902; in test [11], 0.733; in test [15] it was 3.71; in [17] it was 0.694. Further, the composite z-score in test [18] is 0.319; in test [19] it was 0.288; in [20] it was -0.0703. In addition, the z-score is 0.0735 (inactive) in [8]; 0.393 (inactive) in test [12]; -0.885 (inactive) in test [13]; -0.38 (inactive) in test [14]; 2.76 (inactive) in test [16].

`O=C1C2C=CC(C(O)c3ccccn3)N(Nc3ccccc3F)C2C(=O)N1c1ccccc1` (stereo not given): the composite z-score in [1] was -0.22; in [2], 0.135; in [3], -0.047; in [4], 0.4; in [5], 0.417; in test [6], 0.301. The composite z-score was 1.02 in test [7]; 0.19 in test [9]; -0.0945 in [10]; 0.0392 in test [11]; 1 in test [15]; -0.0561 in [17]. In addition, the composite z-score in [18] was 0.0291; in test [19], -0.584; in test [20], -0.0581. Further, the z-score is 1.9 (inactive) in test [8]; 0.839 (inactive) in test [12]; 0.0161 (inactive) in test [13]; -0.207 (inactive) in test [14]; -0.717 (inactive) in test [16].

Consider `O=C1C2C=CC(C(O)c3ccc(Br)cc3)N(n3cnnc3)C2C(=O)N1Cc1ccccc1` (stereo not given), for which the composite z-score in test [1] is -0.0627; in test [2] it was 0.52; in test [3], 0.0488; in [4], 0.533; in [5], 1.3; in [6] it was 0.0603. In addition, the composite z-score came out at 0.722 in test [7]; 0.549 in test [9]; 0.134 in test [10]; 1.56 in [11]; 2.83 in test [15]; 0.126 in test [17]. The composite z-score was 0.57 in [18], 1.03 in [19] and 0.115 in [20]. Moreover, the z-score in test [8] was 0.258 (inactive); in test [12], -26.6 (active); in [13], -16 (active); in test [14] it was 0.881 (inactive); in test [16], -0.415 (inactive).
